Here are results for 15 compounds from PubChem BioAssay.

Structures are written as SMILES. Activity calls are given as the source filed them.

A short description of assay [1]: A549 cell viability effects, profiling panel, calcein-AM fluorescence, 48 h, basal (AID 1162). The conditions noted are these: higher = more signal.
The nature of assay [2]: adipocyte viability effects, profiling panel, cell-based, 3T3-L1 adipocytes, calcein-AM fluorescence, 48 h, basal (AID 1163). The conditions noted are these: 3T3-L1 adipocytes viability, higher = more signal.
A short description of assay [3]: HepG2 cell viability effects, profiling panel, calcein-AM fluorescence, 48 h, basal (AID 1164). The conditions noted are these: higher = more signal.
Assay [4] can be described thus: MM1S cell viability effects, profiling panel, calcein-AM fluorescence, 48 h, basal (AID 1165).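 Note: viability of MM1S multiple myeloma cells under basal unstimulated conditions.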 The conditions noted are these: higher = more signal.
Assay [5] in a line: basal RPMI8226 viability, no added stimulus, profiling panel, cell-based, calcein-AM fluorescence, 48 h, PK04 Diversity Set (AID 1166).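 Note: cells grown under basal conditions without added stimulus.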 Conditions: RPMI8226 myeloma viability, higher = more signal.
Assay [6] can be described thus: basal HepG2 mitochondrial membrane potential changes, profiling panel, cell-based, JC-1 fluorescence, 24 h, 100 nL compound (AID 1167). Conditions: higher = more signal.
Assay [7] in a line: basal 3T3-L1 adipocyte mitochondrial potential changes, profiling panel, cell-based, JC-1 fluorescence, 3T3-L1 adipocytes, 24 h, 100 nL compound (AID 1168). The conditions noted are these: JC-1 mitochondrial fluorescence, higher = more signal, called active from +8 up or from −8 down.
Assay [8] in a line: basal RPMI8226 mitochondrial membrane potential changes, profiling panel, cell-based, JC-1 fluorescence, 24 h, 100 nL compound (AID 1169). The conditions noted are these: RPMI8226 myeloma, JC-1 mitochondrial potential fluorescence, higher = more signal.
Assay [9] is described as follows: basal MM1S mitochondrial membrane potential changes, profiling panel, cell-based, JC-1 fluorescence, 24 h, 100 nL compound (AID 1170). The conditions noted are these: higher = more signal.
Assay [10] can be described thus: A549 lung cancer cell viability effects, profiling panel, resazurin fluorescence, 24 h, PK04 Diversity Set (AID 1171). Conditions: higher = more signal, called active from +8 up or from −8 down.
Note: test concentration not given here.

Take `C=CCOC(=O)[C@@H]1[C@H]2C(=O)O[C@H](c3ccccc3)[C@H](c3ccccc3)N2[C@H](c2ccc(OCCOC(=O)[C@H]3C[C@H]4C(=O)N[C@@H](Cc5ccccc5)C(=O)N4[C@H]3c3cccc(OCCO)c3)cc2)[C@@]12C(=O)Nc1ccc(I)cc12`: the z-score is 0.188 in [1]; -0.282 in [2]; 0.921 in [3]; -3.18 in [4]; -0.493 in assay [5]; 0.244 in [6]. Further, the z-score in assay [7] is 0.473 (inactive); in [8], -0.903; in assay [9], -1.57; in [10] it was 0.535 (inactive).
Regarding `C[C@H]1ON(c2ccccc2)[C@@H](c2ccccc2)[C@@H]1C(=O)N1C(=O)OC[C@@H]1c1ccccc1`, the z-score in [1] is -0.279; in assay [2], 0.261; in assay [3] it was -0.941; in assay [4], 0.608; in assay [5] it was -0.144; in assay [6], -1.24. Also, the z-score was 0.46 (inactive) in assay [7], 0.488 in assay [8], -0.127 in [9] and 0.535 (inactive) in [10].
As for `COc1ccc(C(=O)Nc2ccc3c(c2)[C@]2(O[C@@H](CCO)[C@H]([Si](C)(C)c4ccc(OC)cc4)[C@H]2C)C(=O)N3Cc2ccccc2)cc1`, the z-score in assay [1] is -1.34; in assay [2] it was 1.39; in assay [3] it was -2.56; in [4], -2.64; in [5], -2.99; in [6], 0.00933. Besides, the z-score in [7] was -0.0069 (inactive); in assay [8], -0.965; in assay [9], -0.497; in assay [10], -2.42 (inactive).
Take `NCCCCCCNC(=O)[C@H]1C[C@H]2C(=O)N3CCC[C@H]3C(=O)N2[C@H]1c1ccc(O)cc1`: the z-score was -0.194 in assay [1]; 1.14 in assay [2]; -1.01 in assay [3]; -0.346 in [4]; -0.707 in assay [5]; -0.806 in assay [6]. The z-score is -1.34 (inactive) in [7], 0.26 in assay [8], 0.698 in assay [9] and -0.608 (inactive) in [10].
As for `CC(C)NC(=O)[C@@]1(Cc2ccccc2I)c2ccccc2C(=O)N(Cc2ccccc2C(F)(F)F)[C@H]1c1ccc(CO)cc1`, the z-score is 0.325 in assay [1]; 1.77 in assay [2]; 0.289 in [3]; -1.43 in assay [4]; -1.66 in assay [5]; 0.347 in assay [6]. Also, the z-score in assay [7] is 0.536 (inactive); in assay [8], -0.476; in [9], 0.749; in assay [10] it was 0.444 (inactive).
Consider `COc1ccc(CCNC(=O)[C@@H]2c3ccccc3C(=O)N(Cc3ccccc3C(F)(F)F)[C@H]2c2ccc(CO)cc2)cc1`, for which the z-score in [1] was 0.0059; in assay [2], -0.513; in assay [3], 0.106; in [4], -0.601; in assay [5], -0.0978; in assay [6], 1.2. Also, the z-score in assay [7] is 0.996 (inactive); in assay [8] it was -0.667; in [9], 0.00958; in [10] it was 2.22 (inactive).
Regarding `O=C1N(CCS(=O)(=O)c2ccccc2)c2ccccc2[C@H]2OC(c3ccc(OCCCO)cc3)=N[C@@]12CCS(=O)(=O)c1ccccc1`, the z-score was 0.571 in [1]; 0.771 in assay [2]; 0.504 in assay [3]; 0.201 in [4]; -0.0504 in [5]; -0.38 in assay [6]. In addition, the z-score was 2.29 (inactive) in [7], -0.371 in assay [8], -1.23 in assay [9] and 0.789 (inactive) in assay [10].
On to `CN(C)CCCCCCNC(=O)[C@@H]1C[C@@H]2C(=O)NCC(=O)N2[C@@H]1c1ccc(O)cc1`, for which the z-score was -0.627 in assay [1]; 0.5 in assay [2]; -0.963 in [3]; -0.539 in assay [4]; 0.71 in assay [5]; -1.16 in assay [6]. For the same compound, the z-score in assay [7] is -0.782 (inactive); in [8], 0.3; in assay [9], 0.216; in assay [10] it was -0.898 (inactive).
In the case of `NC(=O)NCC#Cc1ccc2c(c1)[C@]1(C(=O)N2)[C@H](c2ccc(OCCO)cc2)N2[C@H](c3ccccc3)[C@H](c3ccccc3)OC(=O)[C@H]2[C@@H]1C(=O)N1CCCCCCC1`, the z-score in [1] was -0.702; in [2] it was -0.467; in assay [3] it was -0.455; in [4] it was 0.135; in assay [5], -1.31; in [6] it was -1.76. For the same compound, the z-score in [7] is -1.87 (inactive); in [8], -0.638; in assay [9] it was -1.02; in assay [10], 0.252 (inactive).
As to `C=CC[C@@]1(C(=O)NCCN2CCOCC2)N=C(c2ccc(OCCCO)cc2)O[C@@H]1c1ccccc1`, the z-score in assay [1] was -0.181; in assay [2], 0.458; in [3], -0.253; in assay [4], 0.672; in assay [5] it was 0.418; in assay [6], 0.603. For the same compound, the z-score is -0.672 (inactive) in assay [7], 0.574 in assay [8], 0.4 in [9] and 1.28 (inactive) in assay [10].
For `COC(=O)[C@@]1(Cc2ccc(OC)cc2)[C@H]2c3cc(C(=O)N(C)C)n(Cc4cc(C)n(C)n4)c3C[C@H]2CN1C(=O)c1ccccc1`, the z-score was -0.892 in assay [1]; 0.336 in assay [2]; -0.384 in assay [3]; -0.407 in [4]; -1.77 in assay [5]; 1.57 in assay [6]. Moreover, the z-score in [7] was -0.938 (inactive); in assay [8], 0.534; in [9] it was -0.228; in assay [10], -1.9 (inactive).
As for `COc1cccc(C)c1NC(=O)O[C@H]1[C@H](OC(=O)Nc2ccccc2)[C@H](OC(=O)Nc2ccccc2)[C@@H](OC)O[C@@H]1CO`, the z-score was -1.09 in assay [1]; 0.93 in [2]; -1.1 in assay [3]; -2.53 in [4]; -2.81 in assay [5]; 0.321 in [6]. The z-score in assay [7] was 0.306 (inactive); in assay [8], -1.1; in [9], 0.268; in assay [10], -2.57 (inactive).
Consider `COc1cc2c(cc1OC)CN(C(=O)[C@@H]1[C@H]3C(=O)O[C@H](c4ccccc4)[C@H](c4ccccc4)N3[C@H](c3ccc(O)cc3)[C@@]13C(=O)Nc1ccc(C#CCNC(N)=O)cc13)CC2`, for which the z-score was 0.434 in assay [1]; 0.0878 in assay [2]; -0.659 in [3]; 0.454 in [4]; -0.375 in assay [5]; -1.55 in [6]. Besides, the z-score is -0.628 (inactive) in assay [7], -0.0414 in assay [8], -0.375 in assay [9] and 0.795 (inactive) in assay [10].
For `CN1C(=O)C2C=CC(C(O)COCc3ccccc3)N(Nc3ccccc3)C2C1=O` (stereo not given), the z-score in [1] was -0.115; in assay [2], -1.24; in [3] it was -0.465; in [4], 0.225; in assay [5], 0.192; in assay [6], -1.05. Further, the z-score in [7] was 0.0756 (inactive); in [8], -0.0145; in assay [9], -0.178; in [10], 0.105 (inactive).
For `COC(=O)[C@@]1(Cc2ccccc2)[C@H]2c3cc(C(=O)N(C)C)n(Cc4ccccn4)c3C[C@H]2CN1C(=O)c1ccccc1`, the z-score was -1.43 in assay [1]; -0.125 in assay [2]; -0.468 in assay [3]; -1 in assay [4]; -1.71 in assay [5]; 0.428 in assay [6]. Moreover, the z-score in assay [7] was -0.698 (inactive); in assay [8], 0.00235; in [9], -0.135; in [10], -0.712 (inactive).
